Screening data as filed in PubChem.
Shiga inhibitor = inhibitors of Shiga toxin in Vero cells; Vero cells, Shiga toxin protein synthesis inhibition reporter; inhibition, % at 38.7 µM; hit rate 9.2% among 290,000; in the data active = inhibition mostly above about 28%, no sharp cut-off; inactive = mostly below about 43%; also: 0% is about no effect
LmPK inh = LmPK (Leishmania mexicana) enzyme inhibition. Q27686. purified LmPK, Kinase-Glo ATP luminescence, 1 h. Potency, µM (doses to about 57.5 µM), inactives show top-dose activity change, negative = inhibition, usual class: inhibitors. hit rate 0.37% among 290,000; also: potency is read from the fitted curve at half-maximal effect; % is scaled to controls: 0 for no effect and ±100 for the full control effect
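Screened at intermediate enzyme activity to detect both inhibitors and activators: LmPK at 0.1 nM, with a 0.5 nM enzyme column as activation reference. PEP 0.5 mM, ADP 0.1 mM; ATP detected by luminescence after 1 h.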
RE007 growth inh = less growth of the S. pombe RE007 Vpr strain; Potency, µM (highest dose often 92.2 µM), inactives show at the highest dose activity change, negative = less growth, actives largely listed as inhibitors; hit rate 0.21% among 360,000; S. pombe RE007 Vpr strain, BacTiter-Glo ATP luminescence, 24 h; active = well fitted falling curve with a large enough effect; also: potency is read from the fitted curve at half-maximal effect; % is scaled to controls: 0 for no effect and ±100 for the full control effect; nearly all actives have a fitted effect of over 50% in size
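Fission yeast RE007 carrying one integrated HIV-1 vpr copy, seeded at OD 0.01 in PMG+AL medium with 23 nL pinned compound. Grown 24 h at 30 degrees; viability read by BacTiter-Glo luminescence after 5 min.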
Cycloheximide cs = counter-screen for Shiga toxin inhibitors: cycloheximide protein synthesis inhibition | cell reporter, cycloheximide protein synthesis inhibition counterscreen | max response, % | hit rate 12% among 300,000 | AID 2314; in the data active = max response mostly above about 13%, no sharp cut-off; inactive = mostly below about 14%; also: read at 38.3 µM for the half of the compounds with a filed dose; 0% is about no effect
Tb PYK inh = blocks Trypanosoma brucei pyruvate kinase | TbPYK enzyme, Kinase-Glo Plus ATP luminescence, 45 min | Potency, µM (series often up to 76.8 µM), inactives show at the top dose activity, negative = inhibition, hits mostly inhibitors | hit rate 0.12% among 410,000 | AID 624173; also: potency is read from the fitted curve at half-maximal effect; % is scaled to controls: 0 for no effect and ±100 for the full control effect; nearly all actives have a fitted effect of over 50% in size
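In this concentration-response screen, enzyme-free wells defined baseline while DMSO plates tracked drift. Each reaction combined TbPYK, substrate, compound and 130 uM ADP for 45 min at room temperature. Kinase-Glo Plus luminescence gave the signal.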
FBPA Giardia inh = inhibitors of Giardia lamblia fructose-1,6-bisphosphate aldolase | A8B2U2 | AID 2451 | purified Giardia FBPA | hit rate 0.71% among 290,000 | Potency, µM (doses to about 59.6 µM), without a hit: top-dose activity, negative = inhibition, most hits filed as inhibitors; also: potency is read from the fitted curve at half-maximal effect; % is scaled to controls: 0 for no effect and ±100 for the full control effect; nearly all actives have a fitted effect of over 55% in size
Target sequence (A8B2U2 whole entry, looked up): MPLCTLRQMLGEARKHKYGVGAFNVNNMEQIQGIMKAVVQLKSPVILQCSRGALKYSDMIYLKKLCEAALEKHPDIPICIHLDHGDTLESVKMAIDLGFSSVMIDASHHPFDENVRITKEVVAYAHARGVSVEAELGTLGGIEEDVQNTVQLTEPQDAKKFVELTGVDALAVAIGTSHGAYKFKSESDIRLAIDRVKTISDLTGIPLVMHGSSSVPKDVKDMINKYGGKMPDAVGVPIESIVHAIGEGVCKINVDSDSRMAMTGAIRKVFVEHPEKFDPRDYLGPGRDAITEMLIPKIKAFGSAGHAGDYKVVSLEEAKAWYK
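40 nM FBPA preincubated 10 min at RT with compound (up to 57.5 uM final), then substrate plus GAPDH/TPI/NAD/arsenate coupling and diaphorase/resazurin added. Fluorescence read after 20 min at RT, 525/598 nm.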
The depositor's hits bear a star. Only a selection was taken, and hits are over-represented in it overall. Unless noted, calls follow the shape of the dose curve; as a rule, active = well fitted curve in the direction sought with a large enough effect; inconclusive = small, poorly fitted or top-dose-only effect, or another doubt; inactive = no such curve, though single readings can be large; an effect the other way counts as inactive or inconclusive.

`COc1ccc(N2CCN(c3nccs3)CC2)cc1` gave Shiga inhibitor 71.7*, LmPK inh -0.4%, RE007 growth inh -15.7%, Cycloheximide cs 37.1*, Tb PYK inh 0.0% and FBPA Giardia inh 9.9%.
`CCOC(=O)C1(CCCc2ccccc2)CCN(C(=O)c2ocnc2C)CC1` gave Shiga inhibitor -1.2, LmPK inh 1.4%, RE007 growth inh 34.7%, Cycloheximide cs 7.5, Tb PYK inh 6.9% and FBPA Giardia inh -5.4%.
`Cc1nn(C)c(C)c1S(=O)(=O)N(CC(=O)NCCc1ccc(Cl)cc1)c1ccc(C(C)C)cc1` gave Tb PYK inh 1.0%.
`CCOC(=O)C(CCCP(=O)(c1ccccc1)c1ccccc1)(NC(C)=O)C(=O)OCC` gave Shiga inhibitor 1.1, LmPK inh -8.5%, RE007 growth inh -11.1%, Cycloheximide cs 1.7, Tb PYK inh -2.3% and FBPA Giardia inh 5.3%.
For COC(=O)C(CC(=O)c1ccc(C)cc1)n1nc(C)cc1C (centres undefined) the results were Shiga inhibitor -2.3, LmPK inh 0.3%, RE007 growth inh -12.2%, Cycloheximide cs -1.3, Tb PYK inh -2.6% and FBPA Giardia inh -3.0%.
`Cn1ccnc1SCC(=O)c1ccc(Cl)cc1` gave Shiga inhibitor 118.0*, LmPK inh 1.2%, RE007 growth inh -12.8%, Cycloheximide cs 37.4*, Tb PYK inh -3.3% and FBPA Giardia inh -14.1%.
`CS(=O)(=O)N1CCN(c2ccc(NC(=O)c3ccc([N+](=O)[O-])o3)cc2)CC1` gave Shiga inhibitor 52.9*, LmPK inh 6.1%, RE007 growth inh -23.2%, Cycloheximide cs 30.2*, Tb PYK inh 1.2% and FBPA Giardia inh 0.4%.
Screening CCOC(=O)c1[nH]c(C)c(C(=O)Nc2ccc(C)c(F)c2)c1C returned Shiga inhibitor 0.6, LmPK inh -8.0%, RE007 growth inh -16.5%, Cycloheximide cs 0.2, Tb PYK inh -7.3% and FBPA Giardia inh -3.7%.
COC(=O)c1ccc(NC(=S)NC(=O)c2c(Cl)cnn2C)cc1 was read as Shiga inhibitor 7.8, LmPK inh 0.0%, RE007 growth inh -13.3%, Cycloheximide cs 3.5, Tb PYK inh -16.9% and FBPA Giardia inh inconclusive.
`CCOc1ccc(NC(=O)CCS(=O)(=O)c2cccc3nonc23)cc1` gave Tb PYK inh 1.0%.
Screening Cc1ccc(C(=O)c2ccc(C(F)(F)F)cc2)cc1 returned Shiga inhibitor -3.3, Cycloheximide cs -3.7 and FBPA Giardia inh 2.5%.
CC(=O)N1CCc2cc(S(=O)(=O)NCCC(=O)Nc3cc(C)cc(C)c3)ccc21 was read as Shiga inhibitor -7.0, LmPK inh 2.8%, RE007 growth inh 11.9%, Cycloheximide cs -0.4, Tb PYK inh -8.3% and FBPA Giardia inh 0.6%.
`Cc1ccc2c(c1)c1ncnc(N3CCC4(CC3)OCCO4)c1n2C` gave Shiga inhibitor 63.9*, LmPK inh 0.4%, Cycloheximide cs 33.4* and FBPA Giardia inh -2.2%.
`CN(C)S(=O)(=O)c1ccc(C(=O)NCCOc2ccc(F)cc2)cc1` gave Shiga inhibitor 84.1*, LmPK inh 2.0%, RE007 growth inh 30.2%, Cycloheximide cs 42.2*, Tb PYK inh -2.1% and FBPA Giardia inh 4.2%.
Screening COC(=O)c1sccc1NC(=O)COc1ccccc1Cl returned Shiga inhibitor active, LmPK inh -16.9%, RE007 growth inh -25.5%, Cycloheximide cs 33.1*, Tb PYK inh 0.3% and FBPA Giardia inh 7.5%.
For Cc1cc(/C=C(\C#N)C(=O)NCc2ccco2)c(C)n1-c1cccnc1 the results were Shiga inhibitor 72.5*, LmPK inh -1.6%, RE007 growth inh 8.6%, Cycloheximide cs 38.2*, Tb PYK inh 2.3% and FBPA Giardia inh -5.5%.
`O=C(O)Cn1c(=O)c(-c2ccccc2)nc2ccccc21` gave Shiga inhibitor -3.5, LmPK inh -5.6%, RE007 growth inh 13.7%, Cycloheximide cs 4.0, Tb PYK inh -1.0% and FBPA Giardia inh 8.3%.
Cc1ccccc1-c1noc(-c2cccnc2N2CCN(c3ccccc3)CC2)n1 was read as Tb PYK inh -10.8%.
For CCc1ccccc1Nc1nn2c(=O)c3ccc(C(=O)NC(C)c4ccccc4)cc3nc2s1 (centres undefined) the results were Tb PYK inh 2.8%.
